Screens (PubChem)
In the library only some 1.7% were active in any assay of this set; here they are far more common.
HEK293 tox: cytotoxic in the GLP-1 receptor inverse agonist counter-screen | HEK293 cAMP-luciferase reporter cells, luminescence, 24 h | Potency, µM (highest dose often 38.3 µM), most hits filed as inhibitors | hit rate 0.13% among 410,000;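 note: loss of luciferase light is scored as toxicity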
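To flag toxic compounds, the library was rerun on cells for 24 hr at 37 deg C and 5% CO2. Viability-linked luminescence was captured 12 min after adding luciferase detection reagent.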
RGS4 inhibitor: inhibitors of human regulator of G protein signaling 4; P49798; Transcreener GDP fluorescence polarization, RGS4-accelerated GTP hydrolysis; Potency, µM (top dose mostly 114 µM), actives largely listed as inhibitors; hit rate 0.039% among 390,000; note: nearly all actives have a fitted effect of over 75% in size
Target sequence (P49798 whole entry, looked up): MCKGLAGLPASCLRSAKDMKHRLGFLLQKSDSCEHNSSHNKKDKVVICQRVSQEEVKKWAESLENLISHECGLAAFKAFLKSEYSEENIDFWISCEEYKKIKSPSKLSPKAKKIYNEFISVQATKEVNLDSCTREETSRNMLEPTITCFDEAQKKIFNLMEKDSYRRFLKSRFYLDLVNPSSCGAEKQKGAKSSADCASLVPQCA
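MLSMR compounds (23 nl, pin-transferred) preincubated 10 min at room temperature with a 500nM (2x) first reagent, then RGS4 at 900nM (2x) plus Transcreener GDP mix added; fluorescence polarization (620/688 nm) read before and after 90 min at 30 °C.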
GLP-1R agonist: agonists of human GLP-1 receptor. P43220. HEK293 GLP-1R CRE-luciferase, luminescence, 4-6 h; cells express a hypersensitive GLP-1R form. Potency, µM (top dose mostly 45.6 µM), usual class: activators. hit rate 0.007% among 380,000. AID 624172
Target sequence (P43220 whole entry, looked up): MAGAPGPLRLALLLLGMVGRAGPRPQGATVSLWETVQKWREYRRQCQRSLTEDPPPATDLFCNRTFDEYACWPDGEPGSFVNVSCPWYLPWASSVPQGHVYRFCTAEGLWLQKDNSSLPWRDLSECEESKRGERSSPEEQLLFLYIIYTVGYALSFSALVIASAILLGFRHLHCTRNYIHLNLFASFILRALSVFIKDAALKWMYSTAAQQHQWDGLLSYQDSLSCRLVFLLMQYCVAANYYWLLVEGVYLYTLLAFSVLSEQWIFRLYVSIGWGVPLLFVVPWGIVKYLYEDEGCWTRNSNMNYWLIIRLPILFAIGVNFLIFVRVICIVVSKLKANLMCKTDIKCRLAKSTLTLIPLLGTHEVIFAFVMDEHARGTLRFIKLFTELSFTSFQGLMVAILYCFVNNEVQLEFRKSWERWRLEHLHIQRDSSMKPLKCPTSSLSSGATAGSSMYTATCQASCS
PTHR1 ag: PTHR1 (human) receptor agonism; Q03431; HEK293 GP2 PTHR1 cells, GloSensor cAMP luminescence, 1 h; Potency, µM (series often up to 115 µM), actives largely listed as activators; hit rate 0.075% among 410,000; note: nearly all actives have a fitted effect of over 55% in size
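HEK-293-derived GP2 cells expressing PTHR1 and a GloSensor cAMP reporter, 3,000/well, plated overnight, given luciferin plus IBMX (each 0.5 mM as added) for 1 h at 37 °C, then compound for 1 h at 37 °C. Luminescence was read after 15 min at room temperature.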
GLP1R inv ag: acts as inverse agonist at human GLP-1 receptor; P43220; HEK293 GLP-1R CRE-luciferase, luminescence, 24 h; GLP-1R form is constitutively active; Potency, µM (top dose mostly 38.3 µM), hits mostly inhibitors; hit rate 1.6% among 410,000; AID 624417; note: nearly all actives have a fitted effect of over 55% in size
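Luminescence readout: a drop in cAMP-driven luciferase signal flags inverse agonism at a constitutively active GLP-1R stably expressed in HEK293. Compound exposure lasted 24 hr at 37 deg C, 5% CO2.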
Hits are given with their value; i = inactive; ? = inconclusive; nt = no result given; [ ] = remark or other dose. Calls come from the whole dose curve; as a rule, active = well fitted curve in the direction sought with a large enough effect; inconclusive = small, poorly fitted or top-dose-only effect, or another doubt; inactive = no such curve, though single readings can be large; an effect the other way counts as inactive or inconclusive.

SMILES | HEK293 tox | RGS4 inhibitor | GLP-1R agonist | PTHR1 ag | GLP1R inv ag
CCc1ccccc1N(CC)C(=O)c1cc2c(s1)-c1ccccc1OC2 | i | i | i | i | 10µM
CCN1CCN(C(=O)CN(c2cccc(Br)c2)S(=O)(=O)c2ccccc2)CC1 | i | i | i | i | i
CN(C)CCNC(=O)c1cccc2nc3c(ccc4ccccc43)nc12 | i | i | i | i | 8.9µM
C=Cc1ccc(Cn2c(C(=O)O)c(CNCc3ccccc3)c3ccc(C)cc32)cc1 | ? | i | nt | i | ?
O=C(Nc1ccc2c(c1)OCO2)c1cc(C2CCCCN2C(=O)c2ccc(Cl)cc2)on1 (stereo not given) | i | nt | i | i | ?
Cc1cccc(-c2cc3nc(C)cc(NCCCN(C)C)n3n2)c1 | i | i | i | i | i
CC[C@@H](NC(=O)[C@@H](Cc1ccccc1)NC(=O)CC[C@H]1O[C@@H](n2ccc(=O)[nH]c2=O)[C@H](O)[C@@H]1O)c1ccccc1 | i | nt | i | i | i
O=[N+]([O-])c1ccc2c([N+](=O)[O-])ccc3c2c1CC3 | i | nt | i | i | i
C=CCN(c1ccccc1)S(=O)(=O)c1ccc2c(c1)NC(=O)C(C)S2 (stereo not given) | i | i | i | i | 7.1µM
O=C(NCCCn1ccnc1)c1ccc(N2CCCCCC2)c([N+](=O)[O-])c1 | i | i | i | i | 5µM
Cc1nn(-c2ccccc2)c2c1C(c1ccc(O)c(O)c1)N1C(=N2)C(Nc2ccccc2)=Nc2ccccc21 (stereo not given) | i | i | i | i | i
COCCN1CCN(c2cc(-c3ccccc3)nc3cc(-c4cccc(F)c4)nn23)CC1 | i | i[11.4 µM] | i | i | 7.9µM
Nc1c(C(=O)Nc2ccccc2Cl)c2ccccn2c1C(=O)c1ccc(Cl)cc1 | i | i | nt | i | i
O=C(CSCc1ccc(F)cc1)N1CCc2c([nH]c3ccccc23)C1c1ccc(Cl)cc1 (stereo not given) | i | i | nt | i | ?
Fc1ccccc1C1c2cccn2CCN1C(=S)Nc1ccc(Br)cc1 (stereo not given) | ? | i | i | i | 4.47µM
CCCCC[C@@H](C)N1C[C@H](COCc2ccccc2)Oc2cc(N3CCC[C@@H]3CO)ccc2S1(=O)=O | i | nt | i | i | 11.2µM
Cc1ccc(NC(=O)COC(=O)CNC(=O)c2cccs2)cc1S(=O)(=O)N1CCOCC1 | i | i | i | i | i
CCN(Cc1ccccc1)C(=O)c1ccc(CS(=O)c2ccccc2C)o1 (stereo not given) | i | i | i | i | 10µM
C[C@@H](c1ccccc1)N1C[C@H](COCc2ccccc2)Oc2cc(N3CC[C@H](O)C3)ccc2S1(=O)=O | i | nt | i | i | 10µM
COc1ccc(-c2nc(SCC(=O)Nc3ccc4c(c3)OCO4)c(-c3ccccc3)[nH]2)cc1 | i | i | nt | i | ?
CCc1ncc(C(O)c2ccc(Cl)cc2)n1Cc1ccccc1 (stereo not given) | i | nt | i | i | 8.9µM
CN1CCN(c2ccc(NC(=O)c3ccc(-c4ccc(Cl)cc4)o3)cc2)CC1 | ? | i | i | i | 4µM
CC(C)N(C(=O)CSc1nc2ccccc2n1Cc1ccc(F)cc1)C(C)C | ? | i | i | i | 2.8µM
COC(=O)c1scc(-c2ccc(C)cc2)c1S(=O)(=O)Nc1cccc(Cl)c1C | i | i | nt | i | 10µM
CCCCCCCN1C2=NCCN2c2ccccc21 | ? | i | i | i | 5.6µM
SMILES | HEK293 tox | RGS4 inhibitor | GLP-1R agonist | PTHR1 ag | GLP1R inv ag
COC(=O)c1c(NC(=O)CSc2nnnn2-c2ccccc2)sc2c1CCC(C(C)(C)C)C2 (stereo not given) | i | i | i | i | 5.6µM
CCc1ccccc1N(CC)C(=O)c1cc2c(s1)-c1ccccc1SC2 | i | i | nt | i | ?
COc1ccc(CC(=O)N(Cc2ccccc2)c2cccc(C)c2)cc1OC | i | i | i | i | ?
CN(C)c1ccc(CNC(=O)CN2C(=O)CSc3ccc(S(=O)(=O)N4CCCC4)cc32)cc1 | i | i | nt | i | i
CCc1ccccc1-n1nnc(-c2nsc(NC(=O)c3ccc(C)c(C)c3)n2)c1C | i | i | nt | i | 1.1µM
COC(=O)c1ccc(CSC2=NC[C@@H]3[C@@H]4C(=O)N(Cc5ccccc5)C(=O)[C@@H]4[C@](C)(C(=O)OC)N23)cc1 | i | i | i | i | i
CC1S/C(=N\N=C\c2cccc([N+](=O)[O-])c2)N(C(C)(C)C)C1=O (stereo not given) | i | i | i | i | 3.5µM
CC1CC(C)CN(CCCNC(=O)c2cc3c(s2)-c2ccccc2OC3)C1 (stereo not given) | i | i | i | ? | ?
COc1ccc(CCNc2ncnc3c2nnn3C)cc1 | i | i | nt | i | i
COc1ccc(NC(=O)CCC(=O)c2cccs2)cc1S(=O)(=O)Nc1ccc(Cl)cc1 | ? | i | i | i | ?
Cc1nc2ccccc2c2oc(C(=O)Nc3ccc(C(C)C)cc3)cc12 | i | i | i | i | 7.94µM
COc1ccc(-c2cnc(C)o2)cc1S(=O)(=O)Nc1ccc(OC(F)(F)F)cc1 | i | i | nt | i | ?
C=CCN(c1ccccc1)S(=O)(=O)c1ccc2c(c1)NC(=O)C(C)C(=O)N2 (stereo not given) | i | i | i | i | i
CCOC(=O)c1c(C)nc2ccc(Cl)cc2c1-c1ccccc1 | i | i | ? | i | 10µM
CC(NC(=O)c1cc(S(=O)(=O)N2CCOCC2)ccc1F)c1ccc(-n2ccnc2)cc1 (stereo not given) | i | i | i | i | i
CCN(CC)c1ccc(/C=N/N(c2ccccc2)c2ccccc2)c(O)c1 | i | i | i | i | 6.3µM
c1cc2cc(-c3c(-c4ccc5c(c4)OCO5)noc3-c3ccsc3)ccc2[nH]1 | i | i | i | i | ?
COc1ccc(-c2nc3c(C(=O)NCCN(C)C)cccc3c3ccccc23)cc1 | ? | i | i | i | 10µM
Cc1cccc(NC(=O)CN2C(=O)CC(c3ccccc3)Sc3ccccc32)c1 (stereo not given) | i | i | i | i | i
CCOc1ccc(/C=N/NC(=S)NC2CC3C=CC2C3)cc1 (stereo not given) | i | i | i | i | 3.2µM
CCC(C(=O)Nc1cc(F)ccc1F)n1nc(C)c2c(C)n(-c3ccc(C)cc3)nc2c1=O (stereo not given) | i | i | i | i | 10µM
O=c1[nH]c(/C=C\c2ccc(O)c(O)c2)nc(O)c1[N+](=O)[O-] | 11µM | i | i | i | i
COc1ccccc1NS(=O)(=O)c1cc(NC(=O)CCC(=O)c2cccs2)ccc1Cl | i | i | i | i | ?
COc1ccc(C(=O)C=Cc2ccc3c(c2)OCO3)cc1OC | i | nt | i | i | i
CCCC(c1nnnn1Cc1ccco1)N1CCN(c2ccccc2)CC1 (stereo not given) | i | i | i | i | i
